# D1 PAM: potentiators of human D1 dopamine receptor. AID 504651. potentiation, % at 10 µM. hit rate 0.036% among 360,000. P21728. HEK293 TREx D1 cells, calcium flux, dopamine EC20 potentiation; in the data active = potentiation above about 30%; note: 0% is about no effect
# Target sequence (P21728 whole entry, looked up): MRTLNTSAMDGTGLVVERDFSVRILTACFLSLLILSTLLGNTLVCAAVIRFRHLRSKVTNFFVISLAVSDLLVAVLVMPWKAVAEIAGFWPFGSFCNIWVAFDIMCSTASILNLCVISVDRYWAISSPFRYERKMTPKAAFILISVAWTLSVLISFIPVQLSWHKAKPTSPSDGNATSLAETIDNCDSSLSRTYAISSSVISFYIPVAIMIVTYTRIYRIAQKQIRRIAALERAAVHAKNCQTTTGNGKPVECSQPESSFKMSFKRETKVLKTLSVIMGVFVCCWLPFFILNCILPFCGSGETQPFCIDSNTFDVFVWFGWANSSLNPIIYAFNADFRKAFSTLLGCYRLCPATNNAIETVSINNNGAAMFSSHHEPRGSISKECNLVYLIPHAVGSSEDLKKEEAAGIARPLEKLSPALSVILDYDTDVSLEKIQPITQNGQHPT
# D1 ag: agonists of human D1 dopamine receptor | P21728 | HEK293 T-REx D1 cells, calcium flux, agonist mode | activation, % at 2 µM | hit rate 1% among 360,000; note: 0% is about no effect
#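 Tetracycline-induced HEK293 TREx D1 cells, force-coupled to calcium signalling, were dye-loaded with a no-wash calcium kit. Compound was pin-added after a 10 s baseline. Fluorescence was read kinetically at 1 cycle/s for 180 s, with calcium rises flagged as agonism.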
# TRHR ag: agonists of human TRH receptor. activation, % at 2 µM. P34981. TRHR cells, calcium flux fluo-8, FDSS agonist mode. hit rate 0.18% among 360,000. AID 493084; note: 0% is about no effect
#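 TRHR-expressing cells loaded with fluo-8 calcium dye; 23 nL library compound pin-transferred, kinetic FDSS fluorescence (Ex 480/Em 530) recorded about 180 s for agonist-induced calcium release, before a 10 nM TRH EC20 addition for potentiator mode.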
# TRHR PAM: TRH receptor (human) allosteric enhancement; P34981; TRHR cells, fluo-8 calcium fluorescence, EC20 TRH enhancement; enhancement, % at 2 µM; hit rate 0.66% among 360,000; in the data active = enhancement above about 30%; note: 0% is about no effect
#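 Enhancer read-out: after compound pinning and an initial kinetic agonist-mode read, an EC20 of TRH (10 nM final) was injected and fluo-8 calcium signal (Ex 480/Em 530) followed at 1 s/cycle for 100 cycles in TRHR-expressing cells.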
# D1 antag: human D1 dopamine receptor antagonism. P21728. hit rate 3.2% among 360,000. activity change, negative = inhibition, % at 10 µM. HEK293 TREx D1 cells, calcium flux, dopamine EC80; stronger effect = lower value. AID 504652; in the data active = activity change below about -30%; note: % is set by controls: 0 for no effect and ±100 for the full control effect
#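 After overnight tetracycline induction at 30 C, force-coupled D1 HEK293 cells took up a no-wash calcium dye at room temperature. Compounds were added and monitored 180 s, and the response to EC80 dopamine was then recorded.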
# An asterisk follows results filed as active; . = not tested or not shown; ! = a repeat was not active. The list is not random: actives were taken first. Their share in the collection is about 4.7%. Cut-off read from the data, not from the text of the source, unless noted: active = activation above about 30%; inactive = the rest.
SMILES,D1 PAM,D1 ag,TRHR ag,TRHR PAM,D1 antag
Cc1ccccc1NC(=O)Nc1ccc2c(c1)OCO2,-6.6,2.1,0.6,-1.9,-20.1
CCOc1cc(CNCc2ccccc2)ccc1OCC(=O)NC1CCCCC1,-4.2,33.6*,1.1,14.3,-8.6
CCCSc1nsc(NC(=O)Nc2ccc(F)cc2F)n1,-7.5,33.2*,-0.4,15.5,-59.5*
Cc1ccc(-n2c(C)cc(C(=S)N3CCOCC3)c2C)cc1C,-1.6,0.1,-0.2,-1.6,7.4
Cc1ccc2onc(CC(=O)N3CCN(c4cccc(Cl)c4)CC3)c2c1,2.8,-1.3,-0.5,-9.5,4.8
O=C(N/N=C/c1ccc(OC(=O)c2ccccc2)c([N+](=O)[O-])c1)c1ccc(O)cc1,-9.5,4.2,-0.7,-3.4,-33.1*
CN(C)CCNS(=O)(=O)c1ccc2c3c(cccc13)C(=O)N2,0.9,4.1,1.0,40.2*,-1.7
CCOC(=O)c1ccc(NC(=O)CCC(=O)N2Cc3ccccc3Oc3ncccc32)cc1,2.9,36.9*,-1.0,14.0,9.4
CCCCOc1ccc(Br)cc1CSC(=N)N,-5.3,61.8*,2.0,3.8,-3.7
CCOC(=O)Cc1c(C)nc(N)[nH]c1=O,-2.0,3.2,0.3,-2.6,-30.6*
C=C[C@@H]1c2ccccc2N(S(=O)(=O)c2ccc(C)cc2)[C@H](c2ccccc2C(F)(F)F)C1(C#N)C#N,2.0,0.2,-0.4,0.3,27.5
CCc1cc2cccc(C)c2nc1SCC(=O)Nc1cc(C)on1,-4.2,6.7,0.4,39.6*,0.4
Oc1ccc(CCNc2c3ccccc3nc3ccccc23)cc1O,5.6,12.4,0.3,-11.7,-50.6*
Cc1cc(/C=N/Nc2nc(N3CCOCC3)nc(N3CCOCC3)n2)c(C)n1-c1ccccc1,-1.9,2.2,-0.5,32.2*,4.6
O=C1Cc2cc(CCN3CCN(c4nsc5ccccc45)CC3)c(Cl)cc2N1,-3.1,-1.3,-0.3,-1.3,-83.8*
CC(C)c1ccc(S(=O)(=O)NCc2nc3cccnc3n2Cc2ccc(F)cc2)cc1,-2.9,2.3,-0.8,-4.5,-7.7
COc1ccc(-c2csc3ncnc(Nc4ccc(OC)c(OC)c4)c23)cc1,1.9,3.7,-0.7,-2.0,7.3
COc1cc2cc(CNc3ccccc3)c(=O)n(CC(=O)Nc3ccc(C)c(Cl)c3)c2cc1OC,-1.0,30.4*,-1.1,1.3,6.5
Cc1cc(/C=C2/C(=O)N(C)C(=S)N2C)ccc1N1CCCC1,7.5,127.5*,28.8,-3.2,.
CCc1ccc(Oc2nc3c(C)cccn3c(=O)c2/C=C(\C#N)c2nc3ccccc3[nH]2)cc1,-6.2,1.5,-0.5,5.9,0.5
Cc1n[nH]c(C)c1CCc1nc2c3ccccc3nc(SCC(N)=O)n2n1,6.5,2.0,0.2,33.0*,13.1
COc1ccc(NC(=O)c2cn3c4c(ccc(Cl)c4c2=O)OC(C)C3)cc1OC (configuration not stated),8.4,3.4,-0.5,50.1*,15.8
COc1ccc(S(=O)(=O)Nc2ccc(NC(C)=O)cc2)cc1,-1.3,1.9,0.2,4.6,-15.3
CC(=O)Nc1ccc(NC(=O)C2CCN(c3cnccn3)CC2)cc1,2.4,0.1,0.6,-1.7,2.7
Cc1ccc(NC(=O)C(C)N2C(=O)c3ccccc3C2=O)cc1S(=O)(=O)N1CCOCC1 (configuration not stated),-5.3,3.9,0.1,-8.5,-41.9*
SMILES,D1 PAM,D1 ag,TRHR ag,TRHR PAM,D1 antag
COc1ccc(Cn2ccnc2SCC(=O)NC2CCCC2)cc1,3.9,6.0,0.4,-5.2,-67.1*!
COc1ccc(OCC(=O)NC2CCCc3ccccc32)cc1 (configuration not stated),-3.6,1.9,-0.3,-2.4,-3.5
Cc1ccc(S(=O)(=O)c2nnn3c2nc(NC(C)C)c2sccc23)cc1,-6.8,5.0,0.4,-6.9,-30.4*
CCN(CC)S(=O)(=O)c1ccc2c(c1)N(CC(=O)Nc1ccccc1F)C(=O)C1CCCN21 (configuration not stated),-0.1,-1.9,-0.7,2.3,11.7
CCOc1ccc(-c2nnc(SCC(=O)c3ccccc3)n2-c2ccccc2)cc1,3.5,0.2,0.6,-4.3,0.5
O=c1[nH]c2ccccc2cc1CN(CC1CCCO1)S(=O)(=O)c1ccccc1 (configuration not stated),-6.8,-1.0,0.0,-19.9,-34.9*
CC1=C(c2ccc(C)cc2)S(=O)(=O)N(Cc2ccc(C(=O)NCc3ccccc3F)cc2)C1=O,-4.8,9.7,-0.6,-3.0,20.4
O=C1c2cccc3c([N+](=O)[O-])ccc(c23)C(=O)N1c1ccc(Cl)cn1,-8.2,3.4,3.9,-21.3,-49.5*
CCC(C)(C)C1CCC(NC(=O)c2ccc(S(=O)(=O)N3CCOCC3)cc2)CC1 (configuration not stated),10.2,3.8,-0.4,11.3,10.3
COc1cccc(NC(=O)C(=O)NCCC2CCCCN2S(=O)(=O)c2ccccc2)c1 (configuration not stated),-1.9,5.8,0.0,4.2,-12.0
Cc1ccc(C2C(C#N)=C(N)Oc3n[nH]c(C)c32)cc1 (configuration not stated),-7.7,0.7,-0.1,2.5,8.1
CCNC(=S)N(CCO)Cc1cc2cc3c(cc2[nH]c1=O)OCO3,-1.6,0.2,0.1,34.2*,-22.0
CC(C)c1ccc(/C=N/NC(=O)c2nnn(-c3nonc3N)c2CN2CCOCC2)cc1,-2.9,-0.5,-0.1,-0.6,15.7
Oc1ccccc1-c1nnc(-c2ccc(C(F)(F)F)cc2)o1,-2.5,4.6,-0.3,3.5,-13.0
Cc1cn(C)c(CC(=O)Nc2cccc(Cl)c2C)c1C(=O)O,-3.7,1.6,0.3,-0.2,8.0
Cc1ccccc1NC(=O)c1ccc(NS(=O)(=O)c2cc(C(C)(C)C)cc(C)c2C)cc1,-5.1,0.4,0.4,-0.1,-84.6*
COc1cccc(C(=O)N2CCN(Cc3ccccc3C(F)(F)F)CC2)c1,-1.7,9.2,0.1,2.4,-9.8
COC(=O)c1ccc(OC)c(CN2CCCN(Cc3ccc(C)cc3)S2(=O)=O)c1,-2.9,4.8,0.6,3.4,-33.9*
CC(C)(C)NC(=O)C1N(c2cccnc2)C(=O)C2C(C(=O)Nc3ccccc3)C3(C)C=CC21O3 (configuration not stated),0.3,2.3,0.6,1.7,9.1
CCOC(=O)c1c(-c2ccccc2)csc1NC(=O)c1cc(-c2ccc(F)cc2)on1,2.1,0.9,0.8,8.3,2.1
O=C(CCCCCN1C(=O)c2cccc3cccc(c23)C1=O)NC1CCS(=O)(=O)C1 (configuration not stated),-2.7,1.0,0.2,1.0,-31.1*
CN1CCN(S(=O)(=O)c2ccc(NC(=O)c3csc4ccccc34)cc2)CC1,-12.1,2.5,0.6,-5.8,-44.7*

# Compound activity: PubChem, National Center for Advancing Translational Sciences (NCATS)
